# ChEMBL document CHEMBL4513216, “Probing the Open Global Health Chemical Diversity Library for Multistage-Active Starting Points for Next-Generation Antimalarials” (ACS Infect Dis, 2020)
# The whole screen tested about 69,000 compounds, of which about 8,600 (12%) showed an effect of 50% or more. Shown is part of a subset that was picked to be rich in strong results.
# Tested on: Plasmodium berghei
# Assay: Screen against P. berghei liver stage (PbLuc), transformed with Luciferase, at 10uM
# Format: functional, HepG2
# Conditions: tested at 10 uM
row,Structure (SMILES),INHIBITION [%]
1,O=C(NCc1nnc2ccccn12)N1CCOC(c2ccsc2)C1 (stereo not given),32
2,O=C1NC2(CCNCC2)CC1c1cccnc1 (stereo not given),52.3
3,O=C(c1ccc2[nH]nnc2c1)N1C[C@H](O)[C@]2(CCCO2)C1,4.41
4,CC(=O)Nc1nc(C(=O)N2CCCC(n3nc(C)cc3C)C2)cs1 (stereo not given),57.8
5,CNC(=O)c1cc(NC(=O)NC2CC2)ccc1F,-0.514
6,COc1ccc(C[C@H]2CNCC[C@H]2OC)cc1,1.34
7,CSCC(=O)NS(=O)(=O)c1ccc2c(c1)OCCO2,8.315
8,CCS(=O)(=O)c1ccccc1N1CCC(NC(=O)NC2CCCC2)CC1,-28.9
9,CC(=O)N(C)Cc1nn(C)c2c1CN(Cc1ccsc1)C2,-37.9
10,Cc1nc2n(n1)CC(Nc1nc(-c3ccccc3)no1)CC2 (stereo not given),-6.51
11,CC(C)(C)CN1CCCC(O)(CN2CCc3[nH]ncc3C2)C1=O (stereo not given),22.6
12,O=C(CN1CCCC(c2ccn[nH]2)C1)Nc1nc2c(s1)CCC2 (stereo not given),83.2
13,COCC(=O)Nc1ccc(-c2noc([C@@H]3CCCN3C(C)C)n2)cn1,35.8
14,CCOCc1cnc2n1CCN(C(=O)c1ccoc1C)C2C (stereo not given),48.4
15,O=C1COC2(CCN(c3ncccn3)CC2)CN1c1ccsc1,26.5
16,COCC1CN(C(=O)c2ccccn2)Cc2nccn2C1 (stereo not given),11.5
17,Clc1ccc(CN2CCc3c(ncn3C3CC3)C2)c2ncccc12,66.3
18,CN(C)C(=O)[C@H]1C[C@H]2OCC[C@H]2N(CCOc2ccc(Cl)cc2)C1,1.48
19,Cc1cnc(C)c(Oc2ccc(Cl)c(CN3CCCC3)c2Cl)n1,90.3
20,O=C(Cc1ccc2c(c1)OCCO2)NC1CC1,-60.4
21,CC(C)C(=O)N1CCC(C)(c2cc(O)[nH]n2)CC1,-4.87
22,CC(=O)N1N=C(COc2ccc(Cl)cc2)OC1c1ccccc1 (stereo not given),68.9
23,CN1C(=O)[C@@H]2CC[C@H]1CN(c1ncnc3ccsc13)C2,-15.1
24,CCOc1ccccc1-n1c(CNC)n[nH]c1=O,-63.8
25,CCN1CC(C(=O)N2CCc3cc(C(N)=O)n(C)c3C2)CC1=O (stereo not given),32.2
26,CN(CC(=O)N1CCN(c2ccccn2)CC1)c1ccc(Cl)cn1,-36.6
27,O=C(c1ccc(C2CCCO2)s1)N1CCOCC1 (stereo not given),-48.4
28,Cc1noc(CCNC(=O)NCc2ccc(OC3CCCC3)cc2)n1,-33.4
29,COCCOC1CCN(C(C(=O)O)c2c(Cl)cccc2OC)CC1 (stereo not given),50.3
30,CC(=O)N1CCN(C(=O)Cc2cnc(-c3c(Cl)cccc3Cl)s2)CC1,13.8
